# Data reported in PubChem BioAssay (Tox21).
# Records with an inconclusive call do not appear. A call without a number means that no potency is given here. The source made the active and inactive calls. Unless noted, calls come from the whole dose curve; as a rule, active = well fitted curve in the direction sought with a large enough effect in the repeat runs; inconclusive = weak or mixed curves; inactive = no such curve, though single readings can be large; an effect the other way counts as inactive or inconclusive.
# Experiments:
# [1] = qHTS assay to identify aromatase inhibitors - cell viability counter screen (AID 743084);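 note: cells stimulated with testosterone during compound exposure; nearly all actives have a fitted effect of over 55% in size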
# [2] = target: Aryl hydrocarbon receptor (Homo sapiens) (UniProt P35869); experiment: qHTS assay to identify small molecule that activate the aryl hydrocarbon receptor (AhR) signaling pathway (AID 743085); note: nearly all actives have a fitted effect of over 15% in size; note: potency is the fitted concentration of half-maximal effect;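 for activation: HG2L7.5c1 human HepG2 liver cells with stably integrated DRE-driven firefly reporter; series mostly up to about 70 µM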
# Outline: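 A multiplexed format paired cell viability (CellTiter-Fluor fluorescence) with AhR-dependent luciferase output (ONE-Glo luminescence) in the same wells of HepG2 DRE-luc cells after 24 h compound exposure at 37C.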
# [3] = qHTS assay to identify small molecule that activate the aryl hydrocarbon receptor (AhR) signaling pathway - cell viability counter screen (AID 743086);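 note: HepG2 liver cells carrying the AhR DRE luciferase reporter; series mostly up to about 70 µM; nearly all actives have a fitted effect of over 45% in size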
# Outline: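 Cytotoxicity counter screen: CellTiter-Fluor signal (30 min, 37 C) in 4000 HepG2 cells/well carrying the DRE-luciferase reporter, following 24 h compound exposure at 37 C.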
# [4] = target: Peroxisome proliferator-activated receptor gamma (Homo sapiens) (UniProt P37231); experiment: qHTS assay to identify small molecule antagonists of the peroxisome proliferator-activated receptor gamma (PPARg) signaling pathway (AID 743191; calls by dose curve; note: series mostly up to about 63 µM; nearly all actives have a fitted effect of over 30% in size)
# Outline: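 Beta-lactamase reporter under UAS control in HEK293H PPARg-bla cells; compound treatment 17 h at 37C. Read-out: fluorescence intensity after 1 h room-temperature incubation with LiveBLAzer B/G FRET substrate.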
# [5] = qHTS assay for small molecule agonists of the antioxidant response element (ARE) signaling pathway - cell viability counter screen (AID 743203; calls by dose curve; note: nearly all actives have a fitted effect of over 55% in size)
# Outline: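 ATP content via CellTiter-Glo luminescence served as the viability measure. Cells: ARE-bla HepG2, 2,000 per well. Exposure: 16 hrs, 37C/5% CO2.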
# [6] = qHTS assay for small molecule activators of the heat shock response signaling pathway - cell viability counter screen (AID 743209); note: nearly all actives have a fitted effect of over 50% in size
# Outline: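 Compounds dissolved in DMSO were added to overnight-plated HSE-bla HeLa cells and left 5 h at 37 C. Cell viability was quantified by luminescence using CellTiter-Glo.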
# [7] = qHTS assay for small molecule activators of the heat shock response signaling pathway (AID 743210; active = well fitted activation curve with a large enough effect in the signal ratio in the repeat runs, with a control signal flat, not every such curve was filed as active; the % refers to the signal ratio;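 note: HeLa cells with beta-lactamase reporter driven by heat shock elements; series mostly up to about 63 µM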)
# Outline: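 Fluorescence from a cleaved B/G FRET substrate (2.5 h, room temp) reports HSE-driven beta-lactamase in HeLa cells treated 5 h at 37 C with DMSO-dissolved compounds.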
# [8] = qHTS assay to identify small molecule agonists of the peroxisome proliferator-activated receptor delta (PPARd) signaling pathway - cell viability counter screen (AID 743211); note: nearly all actives have a fitted effect of over 55% in size
# Outline: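 Tox21 library compounds, delivered in DMSO, were incubated 17 h with PPARd-bla HEK293H cells; cytotoxicity was taken from CellTiter-Glo luminescence read 30 min after reagent addition.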
# [9] = target: Peroxisome proliferator-activated receptor delta (Homo sapiens) (UniProt Q03181); experiment: qHTS assay to identify small molecule agonists of the peroxisome proliferator-activated receptor delta (PPARd) signaling pathway (AID 743212; calls by dose curve)
# Outline: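 Steps: seed PPARd-bla HEK293H cells; incubate 5 h, 37 C, 5% CO2; add compounds in DMSO; incubate, 37 C; add LiveBLAzer B/G FRET substrate; hold 2 h at room temperature; measure fluorescence.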
# [10] = qHTS assay to identify small molecule antagonists of the peroxisome proliferator-activated receptor delta (PPARd) signaling pathway - cell viability counter screen (AID 743213); note: nearly all actives have a fitted effect of over 50% in size
# Outline: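 PPARd-bla HEK293H cells (3000/well) got compound plus 300 nM L165041 agonist for 17 h at 37 C. Viability in the same wells came from CellTiter-Glo luminescence after 30 min at room temperature.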
# [11] = target: Peroxisome proliferator-activated receptor delta (Homo sapiens) (UniProt Q03181); experiment: qHTS assay to identify small molecule antagonists of the peroxisome proliferator-activated receptor delta (PPARd) signaling pathway (AID 743215; active = well fitted inhibition curve with a large enough effect in the signal ratio in the repeat runs, not every such curve was filed as active; the % refers to the signal ratio;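 note: cells stimulated with agonist L165041 at 300 nM final during compound exposure; series mostly up to about 62 µM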)
# Outline: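 Here, a reporter line (HEK293H, beta-lactamase under a UAS) measures PPARd signaling. Compounds are tested against agonist L165041 at 300 nM final concentration over 17 h at 37 C, with fluorescence read after substrate.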
# [12] = qHTS assay to identify small molecule agonists of the farnesoid-X-receptor (FXR) signaling pathway - cell viability counter screen (AID 743218); note: nearly all actives have a fitted effect of over 45% in size
# Outline: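 Quantitative HTS counter screen measuring ATP-based viability via CellTiter-Glo luminescence in HEK 293T cells carrying a UAS-driven beta-lactamase reporter, after 16 h compound exposure at 37 C.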
# [13] = qHTS assay to identify small molecule antagonists of the farnesoid-X-receptor (FXR) signaling pathway - cell viability counter screen (AID 743221; active = well fitted cell-killing curve with a large enough effect in the repeat runs, not every such curve was filed as active; note: nearly all actives have a fitted effect of over 50% in size)
# Outline: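 Cytotoxicity is taken from ATP luminescence (CellTiter-Glo, 30 min, room temperature) in FXR-bla HEK 293T cells previously incubated 16 h at 37 C with compound and chenodeoxycholic acid at 50 uM final.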
# [14] = target: Vitamin D3 receptor (Homo sapiens) (UniProt P11473); experiment: qHTS assay to identify small molecule antagonists of the vitamin D receptor (VDR) signaling pathway (AID 743223; active = well fitted inhibition curve with a large enough effect in the signal ratio in the repeat runs, not every such curve was filed as active; the % refers to the signal ratio)
# Outline: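 Quantitative HTS in VDR-bla reporter cells stimulated with 1alpha,25-dihydroxyvitamin D3, 3 nM final. Compound exposure 16 h, 37C, 5% CO2. Read-out: beta-lactamase FRET substrate fluorescence, 2 h RT.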
# [15] = target: Peroxisome proliferator-activated receptor gamma (Homo sapiens) (UniProt P37231); experiment: qHTS assay to identify small molecule agonists of the peroxisome proliferator-activated receptor gamma (PPARg) signaling pathway (AID 743094; active = well fitted activation curve with a large enough effect in the signal ratio in the repeat runs, not every such curve was filed as active; the % refers to the signal ratio)
# Outline: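 Agonism was assessed in a beta-lactamase reporter system, HEK293H cells with a stably integrated UAS-bla construct under PPARg control; the 17 h treatment at 37C preceded a 1 h room-temperature FRET substrate read.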
# [16] = qHTS assay to identify small molecule antagonists of the peroxisome proliferator-activated receptor gamma (PPARg) signaling pathway - cell viability counter screen (AID 743194); note: nearly all actives have a fitted effect of over 55% in size; note: potency is the fitted concentration of half-maximal effect
# Outline: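 Viability was measured as CellTiter-Glo luminescence in GeneBLAzer PPARg UAS-bla HEK293H cells. These cells had been exposed 17 h at 37 C to compounds together with rosiglitazone at 50 nM final, with the beta-lactamase readout taken in the same wells.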
# [17] = qHTS assay for small molecule agonists of the antioxidant response element (ARE) signaling pathway (AID 743202; active = well fitted activation curve with a large enough effect in the signal ratio in the repeat runs, not every such curve was filed as active; the % refers to the signal ratio)
# Outline: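 Beta-lactamase reporter activity, read as fluorescence intensity, reflects ARE/Nrf2 pathway induction in HepG2 cells after 16 h compound exposure at 37 C; substrate loading was 2 h at room temperature.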
# [18] = target: Vitamin D3 receptor (Homo sapiens) (UniProt P11473); experiment: qHTS assay to identify small molecule agonists of the vitamin D receptor (VDR) signaling pathway (AID 743222; calls by dose curve)
# Outline: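 Tox21 cell reporter format: VDR-bla line, 16 h compound exposure in 5% CO2 at 37C, then fluorescence intensity after 2 h with LiveBLAzer B/G FRET substrate.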
# [19] = target: Bile acid receptor (Homo sapiens) (UniProt Q96RI1); experiment: qHTS assay to identify small molecule antagonists of the farnesoid-X-receptor (FXR) signaling pathway (AID 743217; active = well fitted inhibition curve with a large enough effect in the signal ratio in the repeat runs, not every such curve was filed as active; the % refers to the signal ratio)
# Outline: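 Test compounds are pin-transferred onto FXR-bla HEK 293T cells, then chenodeoxycholic acid is added at 50 uM final. After 16 h at 37 °C, LiveBLAzer B/G substrate is applied for 2 h at room temperature and fluorescence read.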
# [20] = target: Bile acid receptor (Homo sapiens) (UniProt Q96RI1); experiment: qHTS assay to identify small molecule agonists of the farnesoid-X-receptor (FXR) signaling pathway (AID 743220; active = well fitted activation curve with a large enough effect in the signal ratio in the repeat runs, not every such curve was filed as active; the % refers to the signal ratio)
# Outline: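 FXR-UAS-bla HEK 293T cells carrying a UAS-driven beta-lactamase reporter were plated for 5 h at 37C/5% CO2, then exposed to DMSO-dissolved Tox21 10K compounds for 16 h at 37C. A LiveBLAzer B/G FRET substrate was loaded for 2 h at room temperature before fluorescence reading.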
# Sequence of Aryl hydrocarbon receptor (Homo sapiens) (P35869 whole entry, looked up): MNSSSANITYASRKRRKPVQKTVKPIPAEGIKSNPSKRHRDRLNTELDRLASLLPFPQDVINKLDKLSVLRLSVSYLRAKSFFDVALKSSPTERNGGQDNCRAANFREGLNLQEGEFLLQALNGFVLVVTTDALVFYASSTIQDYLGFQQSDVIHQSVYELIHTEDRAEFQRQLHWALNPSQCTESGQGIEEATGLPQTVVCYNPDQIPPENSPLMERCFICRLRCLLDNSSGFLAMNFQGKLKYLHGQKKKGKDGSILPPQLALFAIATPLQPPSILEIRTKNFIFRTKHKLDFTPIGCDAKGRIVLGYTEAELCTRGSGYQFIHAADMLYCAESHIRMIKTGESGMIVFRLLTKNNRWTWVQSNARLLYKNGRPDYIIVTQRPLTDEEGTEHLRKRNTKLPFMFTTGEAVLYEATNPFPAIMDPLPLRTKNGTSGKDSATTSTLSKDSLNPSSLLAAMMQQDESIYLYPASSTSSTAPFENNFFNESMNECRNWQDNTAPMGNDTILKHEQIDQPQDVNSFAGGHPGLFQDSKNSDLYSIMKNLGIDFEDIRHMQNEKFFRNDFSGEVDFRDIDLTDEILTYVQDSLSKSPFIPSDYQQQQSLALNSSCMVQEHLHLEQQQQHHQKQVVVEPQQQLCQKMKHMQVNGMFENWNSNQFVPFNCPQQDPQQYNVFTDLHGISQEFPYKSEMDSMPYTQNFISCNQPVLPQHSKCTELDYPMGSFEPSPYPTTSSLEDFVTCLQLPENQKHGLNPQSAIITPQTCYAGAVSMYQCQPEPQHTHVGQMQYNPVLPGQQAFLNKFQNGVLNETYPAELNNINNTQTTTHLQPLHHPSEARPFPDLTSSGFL
# Sequence of Vitamin D3 receptor (Homo sapiens) (P11473 whole entry, looked up): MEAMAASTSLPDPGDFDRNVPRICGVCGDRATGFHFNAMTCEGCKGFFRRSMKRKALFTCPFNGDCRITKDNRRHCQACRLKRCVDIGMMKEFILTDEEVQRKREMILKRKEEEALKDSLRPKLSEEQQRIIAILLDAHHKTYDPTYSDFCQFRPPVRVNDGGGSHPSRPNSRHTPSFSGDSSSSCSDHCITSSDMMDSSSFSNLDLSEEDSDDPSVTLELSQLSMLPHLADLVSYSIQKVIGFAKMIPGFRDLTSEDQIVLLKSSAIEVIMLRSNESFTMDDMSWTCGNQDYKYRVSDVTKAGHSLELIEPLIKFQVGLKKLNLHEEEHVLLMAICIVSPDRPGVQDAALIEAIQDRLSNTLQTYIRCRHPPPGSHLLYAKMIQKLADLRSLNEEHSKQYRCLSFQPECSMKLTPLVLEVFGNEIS
# Sequence of Peroxisome proliferator-activated receptor gamma (Homo sapiens) (P37231 whole entry, looked up): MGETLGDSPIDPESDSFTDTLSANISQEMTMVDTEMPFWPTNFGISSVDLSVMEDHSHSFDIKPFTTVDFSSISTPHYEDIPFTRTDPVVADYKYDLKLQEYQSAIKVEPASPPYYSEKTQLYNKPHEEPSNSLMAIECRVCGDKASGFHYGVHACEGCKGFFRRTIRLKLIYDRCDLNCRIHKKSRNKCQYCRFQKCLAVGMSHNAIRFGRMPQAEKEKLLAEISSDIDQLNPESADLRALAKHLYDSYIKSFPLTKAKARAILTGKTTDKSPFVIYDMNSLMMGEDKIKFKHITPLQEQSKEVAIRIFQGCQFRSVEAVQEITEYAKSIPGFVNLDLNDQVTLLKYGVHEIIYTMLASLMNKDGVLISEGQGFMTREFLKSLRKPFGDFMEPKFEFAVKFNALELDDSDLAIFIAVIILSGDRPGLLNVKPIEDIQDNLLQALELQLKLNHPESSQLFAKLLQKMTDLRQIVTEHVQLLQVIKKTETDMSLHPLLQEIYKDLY
# Sequence of Bile acid receptor (Homo sapiens) (Q96RI1 whole entry, looked up): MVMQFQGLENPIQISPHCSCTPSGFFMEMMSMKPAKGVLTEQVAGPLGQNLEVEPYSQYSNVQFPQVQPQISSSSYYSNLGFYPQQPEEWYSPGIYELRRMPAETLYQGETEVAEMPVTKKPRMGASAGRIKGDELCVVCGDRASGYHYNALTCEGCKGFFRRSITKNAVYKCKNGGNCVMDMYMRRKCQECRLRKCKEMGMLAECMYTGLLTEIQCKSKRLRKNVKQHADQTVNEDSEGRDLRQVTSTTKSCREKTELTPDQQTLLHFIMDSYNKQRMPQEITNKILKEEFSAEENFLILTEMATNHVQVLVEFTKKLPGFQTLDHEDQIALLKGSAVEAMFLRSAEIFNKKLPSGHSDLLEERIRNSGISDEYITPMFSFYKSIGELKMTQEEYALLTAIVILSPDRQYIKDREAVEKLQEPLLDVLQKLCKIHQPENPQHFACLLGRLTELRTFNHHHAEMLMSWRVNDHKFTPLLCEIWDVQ
# Sequence of Peroxisome proliferator-activated receptor delta (Homo sapiens) (Q03181 whole entry, looked up): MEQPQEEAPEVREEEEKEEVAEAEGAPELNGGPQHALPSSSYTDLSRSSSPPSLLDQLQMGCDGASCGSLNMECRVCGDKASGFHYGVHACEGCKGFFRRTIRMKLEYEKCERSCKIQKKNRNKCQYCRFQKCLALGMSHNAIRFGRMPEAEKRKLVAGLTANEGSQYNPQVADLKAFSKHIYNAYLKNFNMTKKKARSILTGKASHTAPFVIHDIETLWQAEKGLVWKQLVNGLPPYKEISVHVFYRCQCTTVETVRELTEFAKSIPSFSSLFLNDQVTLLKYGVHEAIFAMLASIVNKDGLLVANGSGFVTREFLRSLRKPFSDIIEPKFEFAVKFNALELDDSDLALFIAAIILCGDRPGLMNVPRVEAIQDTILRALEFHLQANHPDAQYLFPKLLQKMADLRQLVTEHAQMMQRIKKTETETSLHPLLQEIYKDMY
Structure (SMILES),Potency [1],Potency [2],Potency [3],outcome [4],outcome [5],outcome [6],outcome [7],Potency [8],outcome [9],Potency [10],outcome [11],outcome [12],Potency [13],outcome [14],outcome [15],Potency [16],Potency [17],outcome [18],outcome [19],outcome [20]
CCCCCCCCCCC1CO1 (stereo unspecified),inactive,inactive,inactive,inactive,inactive,inactive,inactive,inactive,inactive,inactive,inactive,inactive,inactive,inactive,–,–,–,–,–,–
C=C(C)[C@@H]1CCC2=CC(=O)C[C@@H](C)[C@]2(C)C1,inactive,inactive,–,inactive,inactive,inactive,inactive,inactive,inactive,inactive,inactive,–,inactive,–,inactive,inactive,inactive,inactive,–,–
O=C(O)c1cccc(C(=O)O)n1,inactive,inactive,inactive,–,inactive,inactive,inactive,inactive,inactive,inactive,inactive,–,–,–,inactive,–,–,inactive,inactive,inactive
C=C(C)[C@H]1CC=C(C)CC1,inactive,inactive,inactive,–,inactive,inactive,inactive,inactive,–,inactive,–,inactive,inactive,–,–,inactive,inactive,–,–,–
OCCCCCCO,inactive,inactive,–,inactive,inactive,inactive,inactive,inactive,inactive,inactive,inactive,inactive,inactive,inactive,inactive,inactive,inactive,–,inactive,inactive
CCCCCCC(CCCCCCCCCCC(=O)OCC(COC(C)=O)OC(C)=O)OC(C)=O (stereo unspecified),inactive,inactive,inactive,–,inactive,inactive,inactive,inactive,–,inactive,inactive,–,inactive,inactive,–,–,–,–,–,inactive
CCCC(C)C(=O)O (stereo unspecified),inactive,inactive,inactive,–,inactive,–,inactive,inactive,inactive,–,–,inactive,inactive,inactive,inactive,–,inactive,inactive,inactive,inactive
CCO[Si](C)(OCC)OCC,inactive,inactive,inactive,–,inactive,inactive,inactive,inactive,inactive,–,inactive,–,inactive,inactive,–,inactive,inactive,–,–,–
O=C(O)Cc1cc(I)c(Oc2cc(I)c(O)c(I)c2)c(I)c1,inactive,inactive,inactive,–,–,inactive,–,inactive,–,inactive,–,–,–,–,–,19.1 µM (active),–,–,–,–
C#CC(C)(O)CC(C)C (stereo unspecified),inactive,inactive,–,inactive,inactive,inactive,inactive,inactive,inactive,–,inactive,inactive,inactive,inactive,inactive,inactive,inactive,inactive,–,–
CCCCNc1ccccc1,inactive,inactive,–,inactive,inactive,inactive,inactive,inactive,inactive,inactive,inactive,inactive,inactive,inactive,inactive,inactive,inactive,inactive,inactive,inactive
OC/C=C/c1ccccc1,inactive,inactive,inactive,–,inactive,inactive,inactive,inactive,inactive,inactive,–,inactive,inactive,inactive,–,–,inactive,inactive,–,–
C(=C(c1ccccc1)c1ccccc1)c1ccccc1,inactive,inactive,inactive,–,inactive,inactive,inactive,–,inactive,inactive,inactive,inactive,inactive,inactive,inactive,–,–,inactive,inactive,inactive
CC/C=C\CCCCO,inactive,inactive,inactive,–,inactive,inactive,inactive,inactive,–,inactive,–,–,inactive,inactive,inactive,–,inactive,inactive,–,–
CCOC(=O)Cn1c(=O)sc2cccc(Cl)c21,inactive,30.6 µM (active),inactive,–,inactive,inactive,inactive,–,inactive,inactive,inactive,inactive,inactive,inactive,inactive,–,–,inactive,inactive,inactive
Cc1nc(-c2ccc(OCC(C)C)c(C#N)c2)sc1C(=O)O,inactive,0.0298 µM (active),inactive,–,inactive,inactive,inactive,inactive,–,inactive,–,inactive,inactive,–,inactive,–,–,–,–,–
CC12CCC(CC1=O)C2(C)C (stereo unspecified),inactive,inactive,inactive,–,inactive,inactive,inactive,inactive,inactive,inactive,inactive,–,inactive,inactive,–,–,inactive,inactive,–,–
CCCCCCOC(=O)CC(CC(=O)OCCCCCC)(OC(=O)CCC)C(=O)OCCCCCC,inactive,inactive,inactive,–,inactive,inactive,inactive,inactive,inactive,inactive,–,inactive,inactive,–,inactive,–,inactive,inactive,–,–
C=CC(=O)OCCCCCC,inactive,inactive,inactive,–,inactive,inactive,inactive,inactive,inactive,inactive,–,inactive,inactive,–,–,inactive,inactive,–,–,–
